SMILES strings stand for the structures. Values joined by “and” are separate entries in the source; they are usually repeats but may differ in a detail not shown here. Identical values can stand only once. Records with an inconclusive call do not appear. Unmarked numbers belong to inactive results. Active and inactive are the calls of the source. Calls follow the shape of the dose curve; as a rule, active = well fitted curve in the direction sought with a large enough effect; inconclusive = small, poorly fitted or top-dose-only effect, or another doubt; inactive = no such curve, though single readings can be large; an effect the other way counts as inactive or inconclusive.

For experiment [1], the system named is CRL-7250. Nature of the experiment: Cytotoxic Profiling of Annotated Libraries Using Quantitative High-Throughput Screening (AID 1296008). Also: nearly all actives have a fitted effect of over 60% in size. Also: potency is read from the fitted curve at half-maximal effect. The note with it: Five cell lines viability, CellTiter-Glo ATP luminescence, 48-72 h; max response: hits give low values. Put shortly:
(§1)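 Cells exposed to compounds for 48 or 72 hr at 37 degrees Celsius. Viability read as ATP-coupled luminescence with CellTiter-Glo after 10 min at room temperature.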
(In general: In ATP-based viability assays light output follows the ATP content of the culture.)

Experiment [2] relates to HEK293. The experiment is described as above. The note with it: Five cell lines viability, CellTiter-Glo ATP luminescence, 48-72 h; max response: hits give low values. Put shortly: as §1
Experiment [3] deals with HaCat. The experiment is described as above. The note with it: Five cell lines viability, CellTiter-Glo ATP luminescence, 48-72 h; max response: hits give low values. Put shortly: as §1
The subject of experiment [4] is KB-3-1. Described as above. Particulars: Five cell lines viability, CellTiter-Glo ATP luminescence, 48-72 h; max response: hits give low values. The method in brief: as §1
For experiment [5], the system named is NIH3T3. Described as above. Particulars: Five cell lines viability, CellTiter-Glo ATP luminescence, 48-72 h; max response: hits give low values. The method in brief:
as §1

The subject of experiment [6] is MKL-2. Nature of the experiment: qHTS assay to identify novel small-molecules to repurpose for Merkel cell carcinoma treatment (AID 1296009). Also: nearly all actives have a fitted effect of over 60% in size. Also: potency is read from the fitted curve at half-maximal effect. Particulars: MCC and control cell lines, CellTiter-Glo viability, 72 h; series mostly up to 46 µM. Put shortly:
(§2)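 CellTiter-Glo luminescence after 72 hr compound exposure at 37 degree celsius gave cell viability. Libraries NPC and MIPE were run as 8- and 11-point dose responses; RLUs normalized to DMSO (negative) and no-cell (cytotoxicity) controls.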
A general note: qHTS replaces the single test concentration by a dilution series.

The subject of experiment [7] is UISO. Described as above. Particulars: MCC and control cell lines, CellTiter-Glo viability, 72 h; series mostly up to 46 µM. The method in brief:
as §2

In experiment [8] the test system is MCC-13. The description is as above. The note with it: MCC and control cell lines, CellTiter-Glo viability, 72 h; series mostly up to 46 µM. Put shortly:
as §2

Experiment [9] concerns MKL-1. Described as above. Particulars: MCC and control cell lines, CellTiter-Glo viability, 72 h; series mostly up to 46 µM. Put shortly:
as §2

The test system of experiment [10] is WaGa. The description is as above. The note with it: MCC and control cell lines, CellTiter-Glo viability, 72 h; series mostly up to 46 µM. Put shortly:
as §2

In experiment [11] the test system is MCC-26. The experiment is described as above. Particulars: MCC and control cell lines, CellTiter-Glo viability, 72 h; series mostly up to 46 µM. The method in brief:
as §2

Experiment [12] has as its system C33A. Nature of the experiment: Primary qHTS to identify gynecologic anti-cancer compounds using libraries of approved drugs and bioactive compounds (AID 1345084). Also: nearly all actives have a fitted effect of over 55% in size. Particulars: Gynecologic cancer cell panel viability, ATPlite luminescence, 48 h; series mostly up to 57.5 µM. Put shortly:
(§3)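 Cells, 1,000 per well, were allowed to settle for 16 h at 37 C before compound addition. Five concentrations were tested for 48 h, and viability was read by ATPlite luminescence after 15 min at room temperature.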

Experiment [13] deals with CASKI. Described as above. The note with it: Gynecologic cancer cell panel viability, ATPlite luminescence, 48 h; series mostly up to 57.5 µM. The method in brief: as §3
For experiment [14], the system named is Es-2. The experiment is described as above. The note with it: Gynecologic cancer cell panel viability, ATPlite luminescence, 48 h; series mostly up to 57.5 µM. The method in brief: as §3
The test system of experiment [15] is HeLa. Described as above. Particulars: Gynecologic cancer cell panel viability, ATPlite luminescence, 48 h; series mostly up to 57.5 µM. The method in brief:
as §3
% is scaled to controls: 0 for no effect and ±100 for the full control effect.

With `CNC(=O)c1cccc(-c2ccc3c(N4CCOC[C@H]4C)nc(N4CCOC[C@H]4C)nc3n2)c1`, the Potency in [1] is 46.9 nM (active); in experiment [2], 105 nM (active); in experiment [3], 10500 nM (active); in experiment [4], 118 nM (active); in [5], 418 nM (active); in [7], 166 nM (active). For the same compound, the Potency entry in experiment [6] was “inactive”.

For `COc1cc([C@@H]2c3cc4c(cc3[C@@H](O[C@@H]3O[C@@H]5CO[C@@H](c6cccs6)O[C@@H]5[C@H](O)[C@@H]3O)[C@H]3COC(=O)[C@H]23)OCO4)cc(OC)c1O`, the Potency in experiment [1] was 16600 nM (active); in experiment [2], 148 nM (active); in experiment [3], 590 nM (active); in [4] it was 743 nM (active); in [5] it was 132 nM (active); in experiment [8], 1660 nM (active). For the same compound, the Potency in [9] is 235 nM (active); in [6], 118 nM (active); in [7] it was 1870 nM (active).

As to `CC(C=CC(=O)NO)=C[C@@H](C)C(=O)c1ccc(N(C)C)cc1`, the Potency in experiment [1] is 5260 nM (active); in [2], 1050 nM (active); in experiment [3], 2960 nM (active); in experiment [4], 1180 nM (active); in [5], 1480 nM (active); in experiment [8] it was 8330 nM (active). The Potency in [9] was 1660 nM (active); in [6] it was 166 nM (active); in experiment [7], 3320 nM (active); in experiment [10], 743 nM (active).

As to `COc1ccc(C[C@@H](C)[C@@H](C)Cc2ccc(OC)c(OC)c2)cc1OC`, the Potency in experiment [1] is 3320 nM (active); in experiment [2] it was 2640 nM (active); in [4], 2960 nM (active); in experiment [5], 2350 nM (active); in [6], 3720 nM (active); in experiment [7], 1320 nM (active). Further, the Potency in [10] was 833 nM (active). Besides, the max response in experiment [3] was 3.58%.

`COc1cc(N2CCC(C(N)=O)CC2)ccc1Nc1nc(N)c(Cl)c(Nc2ccccc2S(=O)(=O)C(C)C)n1`: the compound was called inactive in [1]. The Potency is 1480 nM (active) in experiment [2], 3720 nM (active) in [5], 5900 nM (active) in experiment [7] and 16600 nM (active) in [10]. Besides, the values for the max response in [3] and in [4] were -18.3% and 2.09%, respectively. For the same compound, the Potency entry in [8] is “inactive”.

In the case of `C[C@@]12C(=O)OC(=O)[C@@]1(C)C1CCC2O1`, the Potency was 5260 nM (active) in [1]; 8330 nM (active) in experiment [2]; 26400 nM (active) in experiment [3]; 7430 nM (active) in [4]; 13200 nM (active) in experiment [5]; 4180 nM (active) in experiment [6]. Further, the Potency in [10] is 2960 nM (active).

With `CCOc1cc2ncc(C#N)c(Nc3ccc(OCc4ccccn4)c(Cl)c3)c2cc1NC(=O)C=CCN(C)C`, the Potency is 1050 nM (active) in experiment [1], 3320 nM (active) in experiment [2] and 5.3 nM (active) in [3]. In addition, the max response in [4] was -18.5%. Also, the Potency entry in [8], in experiment [11], in experiment [9] and in experiment [10] was “inactive” in each case.

With `CO[C@@H]1[C@@H](O)[C@H](O)[C@@H](n2c3c(Cl)cccc3c3c4c(c5c6cccc(Cl)c6[nH]c5c32)C(=O)NC4=O)O[C@@H]1CO`, the Potency is 3720 nM (active) in [1]; 662 nM (active) in experiment [2]; 3320 nM (active) in [3]; 2960 nM (active) in experiment [4]; 1660 nM (active) in [5]; 1180 nM (active) in experiment [11]. For the same compound, the Potency was 332 nM (active) in experiment [9], 935 nM (active) in experiment [6], 264 nM (active) in [7] and 166 nM (active) in experiment [10].

As to `N#CC(=C(O)c1ccc(Cl)cc1Cl)c1nc2cc(Cl)ccc2c(=O)[nH]1`, the max response was -6.32% in [1]; 1.08% in [2]; 4.62% in experiment [3]; 3.32% in experiment [4]; 1.52% in experiment [5]. The Potency result in experiment [8], in [9], in [6], in experiment [7] and in experiment [10] was “inactive” each time.

With `CCCCC(=O)O[C@]1(C(=O)CO)[C@@H](C)C[C@H]2[C@@H]3CCC4=CC(=O)C=C[C@]4(C)[C@@]3(F)[C@@H](O)C[C@@]21C`, the compound was classed as inactive in experiment [1] and in experiment [4]. Besides, the max response is 3.05% in experiment [2] and -1.65% in [5]. Besides, the Potency entry in [8], in experiment [9], in experiment [6], in experiment [7], in experiment [10] and in experiment [12] was “inactive” each time. The Potency result in experiment [13], in experiment [14] and in experiment [15] was “inactive” throughout.

As for `O=C1NC(=O)C(=Cc2ccc3nccc(-c4ccncc4)c3c2)S1`, the Potency is 52.6 nM (active) in experiment [1]; 74.3 nM (active) in experiment [2]; 148 nM (active) in experiment [4]; 209 nM (active) in experiment [5]; 1870 nM (active) in experiment [8]; 2960 nM (active) in experiment [11]. Further, the Potency is 1480 nM (active) in experiment [9], 469 nM (active) in experiment [6], 743 nM (active) in experiment [7] and 833 nM (active) in experiment [10].

Consider `CCC(C=C[C@@H]1OC(=O)C=C[C@H]1C)=C[C@H](C)CC=CC(C)=C[C@@H](C)C(=O)[C@@H](C)[C@H](O)[C@@H](C)CC(C)=CC(=O)O`, for which the Potency is 55.3 nM (active) in experiment [1]; 17.5 nM (active) in [2]; 110 nM (active) in experiment [3]; 124 nM (active) in [5]; 98.4 nM (active) in experiment [8]; 4.9 nM (active) in experiment [6]. Besides, in [7], the Potency was 22 nM (active).

As for `C[C@@H]1CC[C@@]2(OC1)OC1CC3C4CC=C5CC(O)CCC5(C)C4CCC3(C)C1[C@@H]2C` (stereo partly specified), the max response in experiment [1] is -6.42%; in experiment [4], -6.71%; in [5] it was -12.1%. Besides, the Potency in experiment [2] was 10500 nM (active). The Potency result in [8], in [9], in experiment [6], in experiment [7] and in experiment [10] was “inactive” in each case.

For `CCc1nc(-c2cccc(C)c2)c(-c2ccnc(NC(=O)c3ccccc3)c2)s1`, the outcome in [1] was inactive. Further, the Potency in [2] is 14800 nM (active). Further, the max response in [3] is -12.8% and -8.84%; in experiment [4], -16.2%. In addition, the Potency entry in [8], in experiment [11], in experiment [12], in experiment [13], in experiment [14] and in experiment [15] was “inactive” each time.

Source of the values: PubChem BioAssay (NCATS).
